Screening results (PubChem BioAssay)
Rows were chosen to be rich in hits. Some 11% of all compounds tested hit in one or more screens of this group.
Luciferase inh – blocks purified firefly luciferase enzyme activity. Potency, µM (highest dose often 115 µM), most hits filed as inhibitors. hit rate 2.5% among 76,000. P08659. purified P. pyralis luciferase, luminescence, biochemical. AID 1347043; also: nearly all actives have a fitted effect of over 65% in size
Target sequence (P08659 whole entry, looked up): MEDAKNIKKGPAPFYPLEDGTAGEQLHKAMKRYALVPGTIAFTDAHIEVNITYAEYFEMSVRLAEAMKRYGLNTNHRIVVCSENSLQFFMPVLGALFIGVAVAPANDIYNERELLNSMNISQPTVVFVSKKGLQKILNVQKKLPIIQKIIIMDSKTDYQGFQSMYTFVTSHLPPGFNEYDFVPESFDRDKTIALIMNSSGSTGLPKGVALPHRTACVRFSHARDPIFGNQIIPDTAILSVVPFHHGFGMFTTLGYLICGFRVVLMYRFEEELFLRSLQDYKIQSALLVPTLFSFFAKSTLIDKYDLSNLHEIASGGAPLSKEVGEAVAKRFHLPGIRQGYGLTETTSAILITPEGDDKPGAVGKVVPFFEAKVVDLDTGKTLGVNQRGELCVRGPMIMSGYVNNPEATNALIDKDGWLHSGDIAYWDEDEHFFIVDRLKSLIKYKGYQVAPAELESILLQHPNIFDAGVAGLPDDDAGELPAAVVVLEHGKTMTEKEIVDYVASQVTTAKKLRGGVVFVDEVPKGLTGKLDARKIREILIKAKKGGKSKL
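Luminescence read by CCD imaging after purified firefly luciferase (10nM final) was added to substrate buffer holding 10uM D-luciferin and 10uM ATP, pH 7.5, pre-dosed with compound.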
NPR1 antag – blocks ANP-stimulated signaling of human Npr1 receptor; P16066; Potency, µM (series often up to 46.3 µM), usual class: inhibitors; AID 1347048; HEK293 hNpr1 GloSensor cGMP, ANP-stimulated luminescence; hit rate 1.6% among 76,000; calls by dose curve; also: nearly all actives have a fitted effect of over 60% in size
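HEK293 cells stably expressing human Npr1 and cGMP GloSensor pGS-40F, loaded 2 h with 2% GloSensor reagent, given compound 30 min at room temperature. Luminescence read before and 20 min after 0.1 nM hNppA.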
NIH3T3 tox – NIH 3T3 cell cytotoxicity; NIH 3T3 viability, CellTiter-Glo ATP luminescence, 48-72 h; AID 1345082; Potency, µM (highest dose often 96.7 µM), actives largely listed as inhibitors; hit rate 4.3% among 94,000; also: nearly all actives have a fitted effect of over 55% in size
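Luminescent ATP readout (CellTiter-Glo, 10 min RT) after 48 or 72 hr compound exposure of NIH 3T3 cells seeded at 400 cells/well in 1536-well format; quantitative HTS.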
HEK293 tox – kills HEK 293 cells; HEK 293 viability, ATP luminescence (CellTiter-Glo), 48-72 h; Potency, µM (titrated, usually from 115 µM), usual class: inhibitors; hit rate 6.6% among 94,000; AID 1345083; also: nearly all actives have a fitted effect of over 60% in size
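Luminescence from cellular ATP, measured with CellTiter-Glo, indicates HEK 293 viability. Cells plated at 250 cells/well are treated with compound for 48 or 72 hr at 37 degree Celsius before reagent addition.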
A number is an active result; 0 = inactive; ? = inconclusive; - = no result shown; ! = not active in a repeat. Unless noted, calls follow the shape of the dose curve; as a rule, active = well fitted curve in the direction sought with a large enough effect; inconclusive = small, poorly fitted or top-dose-only effect, or another doubt; inactive = no such curve, though single readings can be large; an effect the other way counts as inactive or inconclusive.

SMILES	Luciferase inh	NPR1 antag	NIH3T3 tox	HEK293 tox
CC(C)CNC(=O)N1CCc2nc(-c3ccccc3)[nH]c2C1	-	-	0	0
O=S(=O)(c1ccccc1)N1CCN(c2cc(C3CC(O)C3)ncn2)CC1 (stereo unspecified)	0	0	?	40µM!
O=C(c1ccc2[nH]ccc2c1)N1CCC(n2cc(-c3nc(-c4ccccc4)no3)nn2)C1 (stereo unspecified)	?	7.9µM	?	16µM
COc1ccccc1-c1[nH]nc2ncc(-c3ccccc3O)nc12	0	0	?	?
COc1ccc(CC2(CO)CCN(c3cc(OC)nc(N)n3)CC2)cc1	0	?	0	44.7µM
O=C(N[C@@H]1CCNC[C@H]1O)c1cccc(-c2ccc(OC(F)(F)F)cc2)c1	0	0	17.8µM	?
O=C(OCc1ccccc1)N1CCC2(CC1)C(=NC1CCCCC1)NC(=O)N2c1cccnc1	0	0	0	0
Cc1ccccc1C(=O)NC1CCN(c2ccc3nnc(C4CC4)n3n2)C1 (stereo unspecified)	-	-	0	0
O=C(C1CC1)N1CCC(N2C(=O)C3(CCCCC3)C2c2ccccc2)CC1 (stereo unspecified)	0	0	?	?
COc1cccc(OCc2nnc(C(=O)N3CCC[C@@H]3c3nc4ccccc4[nH]3)n2-c2ccccc2)c1OC	0	0	?	0
CN(C)CCN(C)C(=O)c1ccc(-c2ncc3cnc(-c4cccc(F)c4)cn23)cc1	0	0	44.7µM	50.1µM
CCCOC1CCCN(C(=O)c2ccc3nc(-c4ccc(F)cc4)cn3c2)C1 (stereo unspecified)	0	0	0	25µM
COCCN[C@@H]1C[C@@H]2c3[nH]c4ccccc4c3C[C@@H](C(=O)OC)N2[C@H](c2ccccc2)C1	?	?	31.6µM	28.2µM
Cc1nc(N2CCN(C(=O)c3ccc(C)s3)CC2)cc(C(F)(F)F)n1	0	0	?	0
CN(CCc1ccccn1)[C@H]1[C@@H]2OC[C@@H](O2)[C@@H](NC(=O)Nc2cccc(C#N)c2)[C@@H]1O	0	0	0	0
CC(C)C[C@@H]1N[C@H](C(=O)NCc2ccccc2)Cc2cn(Cc3cccnc3)c3cccc1c23	0	0	?	25µM
O=C(NC1CCCCC1)c1c(-c2ccccc2)cc(=O)n2c1CCC2	-	-	0	0
Cc1ccc(-c2cc3c(=O)n(CCNC(=O)Cc4ccsc4)ccn3n2)cc1C	5.01µM	0	?	?
Cc1csc(NC(=O)[C@@H]2C[C@H](c3cccc(C(F)(F)F)c3)N(Cc3cnn(C)c3)C2)n1	0	0	28.2µM	?
Cc1noc(-c2ccc(OC3CN(C(=O)NCc4ccccc4)C3)cc2)n1	0	?	?	?
O=C(Nc1ccccc1)N1CCC(OCc2noc(C3CCCO3)n2)CC1 (stereo unspecified)	-	-	?	0
CC(CCc1ccccc1)NC(=O)CN1C(=O)NC(c2ccc(Cl)cc2)C2=C1COC2=O (stereo unspecified)	0	0	?	40µM
CCNC(=O)N1CC(c2noc(COc3ccc(OC)cc3)n2)C1	0	0	0	0
COc1cccc(-c2cc(C(=O)NCC#N)c3cnn(C)c3n2)c1	-	-	40µM	?
CCOc1ccccc1NC(=O)N1CCC(c2cc(-c3cccc(OC)c3)n[nH]2)CC1	0	0	35.5µM	?
SMILES	Luciferase inh	NPR1 antag	NIH3T3 tox	HEK293 tox
CC1(c2ccccc2)N(Cc2ccccc2F)C(=O)OC12CCN(C(=O)CCc1ccccn1)CC2 (stereo unspecified)	0	0	?	?
Oc1ccc(CCC2CCCCN2Cc2nc(Cc3cccc(F)c3)no2)cc1 (stereo unspecified)	0	0	?	22.4µM
Cc1ccc(NC(=O)N2CCC(CCNC(=O)c3n[nH]c4ccccc34)CC2)cc1F	?	0	?	79.4µM
Cn1ncc2c(C(=O)NCCc3c[nH]c4ccccc34)cc(-c3ccc(C(F)(F)F)cc3)nc21	-	-	40µM	?
COc1ccc(NC(=O)C2CCN(c3cc(C(F)(F)F)ncn3)CC2)cc1	0	?	0	0
COC[C@@H]1OC[C@@]2(C)C3CC[C@@H](O)[C@@H](CC(=O)NCc4ccc(F)cc4)[C@]3(C)CC[C@H]2O1 (stereo partly specified)	0	0	0	0
Cc1cn2nc(C(=O)N3CCC(NC(=O)c4ccccc4)CC3)cc2c(=O)[nH]1	0	0	0	0
CC1(c2ccccc2)N(Cc2ccccc2)C(=O)OC12CCN(C(=O)c1ccc(F)cc1)CC2 (stereo unspecified)	0	0	?	?
Cc1noc(-c2cn(C3CCN(C(=O)c4cccc(C(F)(F)F)c4)CC3)nn2)n1	0	0	?	?
